In PubChem BioAssay (NCATS):
Records with an inconclusive call do not appear. Activity calls are given as the source filed them. Unless noted, the call rests on the fitted dose curve.

Key:
[1] = molecular target: Vitamin D3 receptor (Homo sapiens) (UniProt P11473); assay: qHTS assay for small molecule agonists of vitamin D receptor signaling (AID 588543);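 further: 0% = DMSO basal and 100% = reference agonist control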
Method in brief: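 Measured: β-lactamase reporter activity (CCF4, 405 nm excitation, 460/530 nm emission) in HEK293T VDR-UAS-bla cells after 16 h compound exposure at 37 °C. Normalization against 50 nM 1α,25-dihydroxyvitamin D3 and DMSO; Hill-fit EC50.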

[2] = molecular target: Thyroid hormone receptor beta (Homo sapiens) (UniProt P10828); assay: qHTS assay for small molecule agonists of thyroid hormone receptor beta signaling (AID 588545);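 further: 0% = DMSO only and 100% = 10 nM T3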
Sequence of Thyroid hormone receptor beta (Homo sapiens) (P10828 whole entry, looked up): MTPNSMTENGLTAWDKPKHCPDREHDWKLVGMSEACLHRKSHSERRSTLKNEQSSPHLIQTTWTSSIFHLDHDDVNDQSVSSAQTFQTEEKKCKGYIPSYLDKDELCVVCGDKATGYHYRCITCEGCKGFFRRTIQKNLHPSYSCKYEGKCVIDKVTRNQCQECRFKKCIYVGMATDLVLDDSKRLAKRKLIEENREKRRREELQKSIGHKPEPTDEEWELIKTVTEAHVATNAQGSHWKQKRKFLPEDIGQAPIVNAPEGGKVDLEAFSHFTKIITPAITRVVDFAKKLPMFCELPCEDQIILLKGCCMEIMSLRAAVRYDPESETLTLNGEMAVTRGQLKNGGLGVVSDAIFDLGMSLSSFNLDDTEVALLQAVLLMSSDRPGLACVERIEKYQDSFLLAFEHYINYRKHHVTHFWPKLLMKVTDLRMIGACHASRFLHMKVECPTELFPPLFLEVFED
Method in brief: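 Compounds were tested as agonists in TR-UAS-bla-GripTite HEK 293 cells. After 18 hrs at 37 C, CCF4 substrate was added and fluorescence read after 2 hrs at room temperature.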

[3] = qHTS assay for small molecule antagonists of retinoid X receptor alpha signaling (AID 588546; active means well fitted inhibition curve with a large enough effect in the signal ratio, with a control signal flat, not every such curve was filed as active; the % refers to the signal ratio;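 further: cells stimulated with 9-cis-retinoic acid as agonist; on the % scale 0 is the no-effect control and ±100 the full control effect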); conditions: HEK293T RXRa-UAS-bla, beta-lactamase ratio, antagonist mode; measured here: W530 green channel, cytotoxicity proxy
Method in brief: (§1)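 Beta-lactamase reporter inhibition, read as CCF4 fluorescence ratio (ex 405, em 460/530 nm) after 2 h at RT. HEK293T UAS-bla cells, 2500/well, were stimulated with 9-cis-RA at 500 or 100 nM final alongside test compound for 18 h at 37 C.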

[4] = molecular target: Retinoic acid receptor RXR-alpha (Homo sapiens) (UniProt P19793); assay: as above; conditions: HEK293T RXRa-UAS-bla, beta-lactamase ratio, antagonist mode
Sequence of Retinoic acid receptor RXR-alpha (Homo sapiens) (P19793 whole entry, looked up): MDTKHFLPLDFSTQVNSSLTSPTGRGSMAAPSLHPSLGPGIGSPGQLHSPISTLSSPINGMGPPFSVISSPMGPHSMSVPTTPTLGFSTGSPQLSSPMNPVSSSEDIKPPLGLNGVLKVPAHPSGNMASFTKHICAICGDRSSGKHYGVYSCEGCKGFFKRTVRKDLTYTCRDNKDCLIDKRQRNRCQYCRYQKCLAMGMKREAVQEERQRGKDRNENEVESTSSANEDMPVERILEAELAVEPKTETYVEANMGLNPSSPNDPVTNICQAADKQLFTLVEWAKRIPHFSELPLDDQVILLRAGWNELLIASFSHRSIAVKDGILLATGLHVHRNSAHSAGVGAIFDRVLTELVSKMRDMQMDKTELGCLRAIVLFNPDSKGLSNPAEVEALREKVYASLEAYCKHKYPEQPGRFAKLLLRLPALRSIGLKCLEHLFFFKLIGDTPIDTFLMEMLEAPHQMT
Method in brief: as §1

[5] = qHTS assay for environmental chemicals that activate the Aryl hydrocarbon Receptor (AhR) signaling pathway (AID 651777; active means well fitted curve in the direction sought with a large enough effect; an effect the other way counts as inactive or inconclusive; further: % of control where 0% means no effect; nearly all actives have a fitted effect of over 15% in size); conditions: 1A2-DRE human hepatoma cells, luciferase, 24 h; activation: stronger effect = higher value
Method in brief: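 Quantitative HTS in stably transfected human liver-derived cells whose luciferase gene sits downstream of the CYP1A2 promoter and dioxin response element. After 24 hr exposure at 37 C, One-Glo luminescence was measured.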

[6] = molecular target: Peroxisome proliferator-activated receptor alpha (Homo sapiens) (UniProt Q07869); assay: qHTS assay for small molecule agonists of the peroxisome proliferator-activated receptor alpha (PPARalpha) signaling pathway (AID 651778; active means well fitted curve in the direction sought with a large enough effect; an effect the other way counts as inactive or inconclusive; further: % of control where 0% means no effect); conditions: PathHunter PPARalpha complementation, chemiluminescence, 6 h; max response: stronger effect = higher value
Sequence of Peroxisome proliferator-activated receptor alpha (Homo sapiens) (Q07869 whole entry, looked up): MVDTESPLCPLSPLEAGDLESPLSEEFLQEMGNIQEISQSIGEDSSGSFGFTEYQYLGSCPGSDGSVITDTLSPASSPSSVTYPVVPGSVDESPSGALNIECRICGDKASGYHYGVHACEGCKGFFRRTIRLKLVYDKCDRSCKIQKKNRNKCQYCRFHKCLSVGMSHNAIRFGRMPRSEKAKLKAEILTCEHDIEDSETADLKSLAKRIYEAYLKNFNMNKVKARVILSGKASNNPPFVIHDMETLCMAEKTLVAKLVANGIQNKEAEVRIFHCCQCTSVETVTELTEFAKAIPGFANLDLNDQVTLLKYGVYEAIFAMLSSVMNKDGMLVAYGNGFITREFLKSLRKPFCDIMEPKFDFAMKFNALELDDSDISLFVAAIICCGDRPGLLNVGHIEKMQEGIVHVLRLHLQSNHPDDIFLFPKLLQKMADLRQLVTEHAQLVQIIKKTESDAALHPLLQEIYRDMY
Method in brief: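 Chemiluminescence from complemented enzyme reported PPARalpha activation in cells after 6 hr of compound treatment at 37 C. The detection reagent was incubated for 60 min at room temperature, and compounds were scored as agonists.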

[7] = qHTS assay for small molecule agonists of the antioxidant response element (ARE) signaling pathway measured by Nrf2-dependant transcriptional activity (AID 720636; active means well fitted curve in the direction sought with a large enough effect in the repeat runs; an effect the other way counts as inactive or inconclusive; further: % of control where 0% means no effect)
Method in brief: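 Quantitative HTS format in HepG2 cells stably expressing an ARE-luciferase reporter; 16 hr compound treatment at 37 C, luciferase signal detected with ONE-Glo.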

[8] = qHTS assay for cell viability of HEK293 cells (AID 743288; active means well fitted curve in the direction sought with a large enough effect; an effect the other way counts as inactive or inconclusive; further: on the % scale 0 is the no-effect control and ±100 the full control effect; nearly all actives have a fitted effect of over 50% in size); conditions: ATP luminescence (CellTiter-Glo), 18 h; max response: stronger effect = lower value
Method in brief: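 Luminescent ATP quantitation served as the viability read-out. Cells (parental HEK293, 2,000/well) received compounds after at least 5 h at 37 C and were exposed for 18 h before a 30 min room-temperature reagent step.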

[9] = qHTS assay for cell viability of the p53RE-bla HCT-116 cell line (AID 743292; active means well fitted curve in the direction sought with a large enough effect; an effect the other way counts as inactive or inconclusive; further: on the % scale 0 is the no-effect control and ±100 the full control effect; nearly all actives have a fitted effect of over 55% in size)
Method in brief: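 Viability of compound-treated p53RE-bla HCT-116 cells is taken from ATP-dependent luciferase luminescence. Treatment lasts 16 h at 37 C after a 5 h settling period; detection follows 30 min at room temperature.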

[10] = molecular target: Glucocorticoid receptor (Homo sapiens) (UniProt P04150); assay: qHTS assay for small molecule agonists of glucocorticoid receptor signaling (AID 588532; active means well fitted curve in the direction sought with a large enough effect in the signal ratio, with a control signal flat; the % refers to the signal ratio;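 further: 100% = dexamethasone at 0.1 µM and 0% = DMSO only wells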); conditions: HeLa MMTV-bla, beta-lactamase ratio, agonist, 18 h; activation: stronger effect = higher value, percent of dexamethasone control, DMSO zero
Sequence of Glucocorticoid receptor (Homo sapiens) (P04150 whole entry, looked up): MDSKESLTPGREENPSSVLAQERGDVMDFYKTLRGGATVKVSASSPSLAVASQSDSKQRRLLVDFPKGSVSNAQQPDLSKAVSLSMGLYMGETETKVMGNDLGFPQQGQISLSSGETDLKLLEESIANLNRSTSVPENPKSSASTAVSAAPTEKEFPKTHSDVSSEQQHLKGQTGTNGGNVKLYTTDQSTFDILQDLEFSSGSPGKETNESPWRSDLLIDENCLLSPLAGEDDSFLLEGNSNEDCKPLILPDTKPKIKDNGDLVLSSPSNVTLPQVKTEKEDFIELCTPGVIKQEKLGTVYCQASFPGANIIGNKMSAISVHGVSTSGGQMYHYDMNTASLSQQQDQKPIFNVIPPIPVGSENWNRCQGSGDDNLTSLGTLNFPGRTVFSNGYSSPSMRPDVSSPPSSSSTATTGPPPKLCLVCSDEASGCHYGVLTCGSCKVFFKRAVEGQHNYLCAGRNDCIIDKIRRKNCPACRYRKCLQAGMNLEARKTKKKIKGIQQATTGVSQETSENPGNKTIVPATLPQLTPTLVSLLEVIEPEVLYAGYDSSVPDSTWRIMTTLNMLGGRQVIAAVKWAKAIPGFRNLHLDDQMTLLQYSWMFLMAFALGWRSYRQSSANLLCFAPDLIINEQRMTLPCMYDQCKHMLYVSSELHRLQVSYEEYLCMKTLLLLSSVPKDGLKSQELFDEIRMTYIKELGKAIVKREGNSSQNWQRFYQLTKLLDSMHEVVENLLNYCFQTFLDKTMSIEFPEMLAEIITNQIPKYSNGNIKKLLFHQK
Method in brief: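 Quantitative HTS using CellSensor MMTV-bla HeLa cells in charcoal/dextran-treated serum; compounds tested up to 92 uM. After 18 h at 37 C, CCF4 dye reported reporter induction.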

[11] = molecular target: Peroxisome proliferator-activated receptor delta (Homo sapiens) (UniProt Q03181); assay: qHTS assay for small molecule agonists of peroxisome proliferator-activated receptor delta signaling (AID 588534);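 further: 0% = DMSO basal wells and 100% = positive control agonist at 10 µM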
Sequence of Peroxisome proliferator-activated receptor delta (Homo sapiens) (Q03181 whole entry, looked up): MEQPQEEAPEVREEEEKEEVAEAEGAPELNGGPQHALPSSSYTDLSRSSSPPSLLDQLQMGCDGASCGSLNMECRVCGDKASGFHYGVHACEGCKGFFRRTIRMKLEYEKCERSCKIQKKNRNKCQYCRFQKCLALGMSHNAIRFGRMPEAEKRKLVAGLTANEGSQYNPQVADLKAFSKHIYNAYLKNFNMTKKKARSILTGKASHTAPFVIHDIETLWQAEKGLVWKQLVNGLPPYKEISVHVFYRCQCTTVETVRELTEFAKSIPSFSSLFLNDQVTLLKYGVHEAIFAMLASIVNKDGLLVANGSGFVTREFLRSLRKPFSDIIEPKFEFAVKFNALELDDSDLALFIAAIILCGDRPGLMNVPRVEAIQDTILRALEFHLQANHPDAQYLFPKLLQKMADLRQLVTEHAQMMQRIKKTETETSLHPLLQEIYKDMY
Method in brief: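 Fluorescence from CCF4 substrate cleavage by beta-lactamase reporter, read 2 hrs at RT, measured agonist activity. Compounds were tested with 18 hrs exposure at 37 C. Concentration-response data fitted to Hill equation.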

[12] = qHTS assay for small molecule antagonists of peroxisome proliferator-activated receptor delta signaling (AID 588535; active means well fitted inhibition curve with a large enough effect in the signal ratio, with a control signal flat, not every such curve was filed as active; the % refers to the signal ratio;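 on max response: cells co-treated with a PPAR-delta agonist as stimulator during compound exposure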); conditions: HEK293T PPARd-UAS-bla, beta-lactamase FRET ratio, 18 h; 460 nm channel
Method in brief: (§2)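 HEK293T PPAR-delta-UAS-bla cells, 4000/well, 2% charcoal/dextran FBS; 5 h 37 C; cpd titration; 18 h 37 C; CCF4 2 h RT; FI 460/530 nm; Hill fit → IC50, efficacy.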

[13] = molecular target: Peroxisome proliferator-activated receptor delta (Homo sapiens) (UniProt Q03181); assay: as above
Method in brief: as §2

[14] = molecular target: Peroxisome proliferator-activated receptor gamma (Homo sapiens) (UniProt P37231); assay: qHTS assay for small molecule agonists of peroxisome proliferator-activated receptor gamma signaling (AID 588536; active means well fitted curve in the direction sought with a large enough effect in the signal ratio, with a control signal flat, not every such curve was filed as active; the % refers to the signal ratio;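 further: 0% = DMSO basal wells and 100% = rosiglitazone at 2 µM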)
Sequence of Peroxisome proliferator-activated receptor gamma (Homo sapiens) (P37231 whole entry, looked up): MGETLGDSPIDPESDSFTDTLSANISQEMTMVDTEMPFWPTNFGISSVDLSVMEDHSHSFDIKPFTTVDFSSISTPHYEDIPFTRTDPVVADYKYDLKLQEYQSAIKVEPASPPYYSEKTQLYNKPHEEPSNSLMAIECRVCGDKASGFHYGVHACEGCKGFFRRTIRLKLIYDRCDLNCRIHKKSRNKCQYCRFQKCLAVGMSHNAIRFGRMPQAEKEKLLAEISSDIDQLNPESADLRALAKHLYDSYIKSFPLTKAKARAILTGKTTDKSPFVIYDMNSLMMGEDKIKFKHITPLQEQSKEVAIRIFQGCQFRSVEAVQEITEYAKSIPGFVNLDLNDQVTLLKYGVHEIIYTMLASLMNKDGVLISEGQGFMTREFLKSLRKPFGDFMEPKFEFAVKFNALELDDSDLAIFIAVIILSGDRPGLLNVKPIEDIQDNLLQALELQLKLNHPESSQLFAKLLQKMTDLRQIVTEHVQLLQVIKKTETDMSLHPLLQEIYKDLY
Method in brief: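 Test agents, titrated, stimulated HEK293 UAS-bla cells overnight (16 h, 37 C). Substrate CCF4 was then added for two hours at room temperature before fluorescence reading.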

[15] = molecular target: Peroxisome proliferator-activated receptor gamma (Homo sapiens) (UniProt P37231); assay: qHTS assay for small molecule antagonists of peroxisome proliferator-activated receptor gamma signaling (AID 588537; active means well fitted inhibition curve with a large enough effect in the signal ratio, with a control signal flat, not every such curve was filed as active; the % refers to the signal ratio;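 further: reporter cells co-stimulated with 50 nM rosiglitazone agonist during compound treatment; % of control where 0% means no effect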)
Method in brief: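 Antagonist mode, beta-lactamase reporter in HEK293; charcoal/dextran FBS 1%; 3000 cells/well, 37 C 6-6.5 h; cpd titration + rosiglitazone 50 nM final, 16 h 37 C; CCF4, 2 h RT; 460/530 nm; Hill fit → IC50, efficacy.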

[16] = molecular target: Retinoic acid receptor RXR-alpha (Homo sapiens) (UniProt P19793); assay: qHTS assay for small molecule agonists of retinoid X receptor alpha signaling (AID 588544);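 further: 0% = DMSO basal wells and 100% = reference agonist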
[17] = qHTS assay for small molecule activators of the p53 signaling pathway (AID 651743; active means well fitted activation curve with a large enough effect in the signal ratio, not every such curve was filed as active; the % refers to the signal ratio; further: series mostly up to about 92 µM; % of control where 0% means no effect); conditions: HCT-116 p53RE-bla, beta-lactamase FRET ratio, 16 h; activation: stronger effect = higher value
Method in brief: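 Read-out is fluorescence intensity from the LiveBLAzer B/G FRET substrate, added for 2 hours at room temperature after HCT-116 p53RE-bla cells had been incubated with compounds for 16 hours at 37 C.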

[18] = qHTS assay for small molecule agonists of the antioxidant response element (ARE) signaling pathway measured by Nrf2-dependant transcriptional activity - cell viability counter screen (AID 720653; active means well fitted curve in the direction sought with a large enough effect in the repeat runs; an effect the other way counts as inactive or inconclusive; further: on the % scale 0 is the no-effect control and ±100 the full control effect); conditions: ARE-bla HepG2 viability, CellTiter-Glo ATP luminescence, 16 h; max response: stronger effect = lower value
Method in brief: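 Cytotoxicity counter screen: intracellular ATP quantified by CellTiter-Glo luminescence in the same ARE-bla HepG2 plates, after 16 h compound exposure and a 2 h beta-lactamase substrate step.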

[19] = molecular target: Vitamin D3 receptor (Homo sapiens) (UniProt P11473); assay: qHTS assay for small molecule antagonists of vitamin D receptor signaling (AID 588541);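 further: receptor activated by calcitriol during compound treatment; series mostly up to about 77 µM; on the % scale 0 is the no-effect control and ±100 the full control effect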
Method in brief: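 Antagonist-mode beta-lactamase reporter assay: HEK293T VDR-UAS-bla cells were exposed to titrated compound alongside 1-alpha,25-dihydroxyvitamin D3 at 3 nM final for 16 h. Values were normalized to the 50 nM agonist control and DMSO basal, with IC50 and efficacy from Hill equation fits.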

[20] = molecular target: Nuclear receptor subfamily 1 group I member 2 (Rattus norvegicus) (UniProt Q9R1A7); assay: qHTS assay for small molecule activators of the rat pregnane X receptor (rPXR) signaling pathway (AID 651751; call rule not given here; further: 0% is about no effect); conditions: rPXR reporter cells, luciferase (One-Glo), 24 h
Sequence of Nuclear receptor subfamily 1 group I member 2 (Rattus norvegicus) (Q9R1A7 whole entry, looked up): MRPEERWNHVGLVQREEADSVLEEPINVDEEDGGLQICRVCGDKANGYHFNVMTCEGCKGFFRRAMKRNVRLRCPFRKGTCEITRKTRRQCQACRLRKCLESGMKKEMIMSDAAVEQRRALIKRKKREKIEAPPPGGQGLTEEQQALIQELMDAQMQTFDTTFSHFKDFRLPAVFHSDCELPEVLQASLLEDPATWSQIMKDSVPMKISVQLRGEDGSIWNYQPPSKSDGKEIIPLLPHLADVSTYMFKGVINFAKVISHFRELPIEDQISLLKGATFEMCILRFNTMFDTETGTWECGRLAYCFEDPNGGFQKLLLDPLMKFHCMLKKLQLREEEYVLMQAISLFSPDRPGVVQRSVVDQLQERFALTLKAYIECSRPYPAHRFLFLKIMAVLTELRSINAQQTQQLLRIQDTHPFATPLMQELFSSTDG

Sequence of Vitamin D3 receptor (Homo sapiens) (P11473 whole entry, looked up): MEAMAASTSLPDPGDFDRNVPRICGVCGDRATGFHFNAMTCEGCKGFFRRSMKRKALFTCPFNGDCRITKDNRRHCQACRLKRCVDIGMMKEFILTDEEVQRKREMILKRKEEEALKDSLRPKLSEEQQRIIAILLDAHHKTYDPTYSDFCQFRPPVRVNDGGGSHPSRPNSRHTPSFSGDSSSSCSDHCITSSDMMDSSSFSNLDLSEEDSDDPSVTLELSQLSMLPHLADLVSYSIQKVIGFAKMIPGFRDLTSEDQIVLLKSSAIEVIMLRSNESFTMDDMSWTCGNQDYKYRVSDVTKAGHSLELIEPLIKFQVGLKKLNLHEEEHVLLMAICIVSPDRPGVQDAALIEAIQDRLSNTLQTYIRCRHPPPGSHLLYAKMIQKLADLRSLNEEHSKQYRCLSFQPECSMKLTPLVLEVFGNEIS

N#CC(CCc1ccc(Cl)cc1)(Cn1cncn1)c1ccccc1 (stereo unspecified)
inactive: outcome [1] | Potency [2] | max response [4] -64.1% | activation [5] 3.22% | max response [6] -0.149% | Potency [7] | max response [8] -24.7% | Potency [9]
6.94%: max response [3]

C=CCOC(=O)C(C)(C)OC(=O)c1cc(-n2c(=O)cc(C(F)(F)F)n(C)c2=O)ccc1Cl
inactive: activation [10] -1.05% | outcome [11] | Potency [13] | Potency [14] | Potency [15] | outcome [1] | Potency [16] | Potency [2] | max response [4] 23.7% | activation [17] 4.39% | activation [5] 1.35% | max response [6] 2.63% | Potency [7] | max response [18] -16.6%
15.1%: max response [12]
-18.1%: max response [3]

CC(C)C1(C)N=C(c2ncccc2C(=O)O)NC1=O (stereo unspecified)
7.61%: max response [12]
-22%: max response [3]
inactive: activation [10] 0.632% | Potency [13] | Potency [14] | Potency [15] | Potency [19] | outcome [1] | Potency [16] | Potency [2] | max response [4] -0.742% | activation [17] -4.94% | activation [5] -1.56% | max response [6] -1.4% | Potency [7] | max response [18] -6.07% | max response [8] 8% | Potency [9] | max response [20] -3.34%

CC1(C)CON(Cc2ccccc2Cl)C1=O
23.3%: max response [12]
-9.42%: max response [3]
inactive: outcome [11] | Potency [13] | Potency [14] | Potency [15] | Potency [19] | Potency [16] | Potency [2] | max response [4] -4.63% | activation [17] -1.76% | activation [5] 5.31% | max response [6] 0.0347% | max response [18] -9.67% | max response [8] -8.49% | Potency [9] | max response [20] 13.2%

COc1cc(OC)nc(NC(=O)NS(=O)(=O)c2ncccc2C(F)(F)F)n1
-12.7%: max response [12]
-9.13%: max response [3]
inactive: activation [10] -18.1% | outcome [11] | Potency [13] | Potency [14] | Potency [15] | Potency [19] | Potency [16] | Potency [2] | max response [4] 2.48% | activation [17] -1.26% | activation [5] 1.17% | max response [6] -1.83% | Potency [7] | max response [18] -1.73% | max response [8] -6.81% | Potency [9] | max response [20] 0.924%

COC(=O)N(C(=O)N1COC2(C(=O)OC)Cc3cc(Cl)ccc3C2=N1)c1ccc(OC(F)(F)F)cc1 (stereo unspecified)
inactive: activation [10] 17.1% | Potency [13] | Potency [19] | outcome [1] | activation [17] -1.52% | activation [5] 2.68% | max response [6] -1.75% | Potency [7] | max response [18] -4.11% | max response [8] -21.9% | Potency [9]
21%: max response [12]

COc1cc(OC)nc(NC(=O)NS(=O)(=O)c2cc(NC=O)ccc2C(=O)N(C)C)n1
-27.4%: max response [12]
inactive: activation [10] -12.6% | outcome [11] | Potency [13] | Potency [14] | Potency [15] | Potency [19] | outcome [1] | Potency [16] | Potency [2] | max response [4] 14.5% | activation [17] -3.45% | activation [5] -3.78% | max response [6] -4.09% | Potency [7] | max response [8] -24.7% | max response [20] -9.56%
-2.91%: max response [3]

CCSC(=O)N(CC)C1CCCCC1
inactive: activation [10] -1.4% | outcome [11] | Potency [14] | Potency [15] | Potency [19] | outcome [1] | Potency [16] | Potency [2] | max response [4] 16.6% | max response [6] -3.86% | Potency [7] | max response [18] 13.6% | max response [8] 10.3% | max response [20] -10.9%
12.6%: max response [3]

Cn1c(-c2ccccc2)cc(-c2ccccc2)[n+]1C
inactive: activation [10] -9.09% | outcome [11] | Potency [14] | Potency [15] | Potency [19] | outcome [1] | Potency [16] | max response [4] -10.3% | activation [5] -2.45% | max response [6] -0.162% | Potency [7] | max response [8] 5.36% | max response [20] -12.3%
17.2%: max response [3]

Cc1cc(Cl)ccc1O[C@H](C)C(=O)O
-16.8%: max response [3]
inactive: Potency [15] | Potency [16] | Potency [2] | max response [4] -2.52% | activation [17] -0.679% | max response [6] -1.51% | Potency [7] | max response [18] 7.37% | max response [8] 0.74% | Potency [9] | max response [20] -1.45%
